PriA SSB inh = K. pneumoniae PriA-SSBct interaction inhibition | AlphaScreen SSBct-PriA binding, biotinylated peptide | inhibition, % at 33 µM | 430,000 tested, 0.6% active | AID 1272365; in the data active = inhibition mostly above about 37%, no sharp cut-off; inactive = mostly below about 20%;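 also: plate controls were negative control peptide for no effect and reference peptide for full effect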
Rv3671c inh = inhibits the M. tuberculosis serine protease Rv3671c; P9WHR9; 320,000 tested, 0.048% active; inhibition, % at 5.96 µM; AID 2606; in the data active = inhibition above about 38%;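 also: extracellular domain of Rv3671c used as enzyme; 0% = enzyme with DMSO and 100% = no enzyme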
PrP UTR inh = suppresses PrP 5' UTR mRNA reporter expression. cell-based PrP 5' UTR mRNA reporter, plate reader. inhibition, % (test concentration not listed). 340,000 tested, 0.35% active; in the data active = inhibition above about 52%; also: 0 = median of the neutral control wells
Mtb UGM inh = blocks M. tuberculosis UGM enzyme; P9WIQ1; purified UGM, fluorescence polarization probe displacement; inhibition, % at 10 µM; 320,000 tested, 0.06% active; in the data active = inhibition above about 10%, passing the limit was not always enough
Target sequence (P9WIQ1 whole entry, looked up): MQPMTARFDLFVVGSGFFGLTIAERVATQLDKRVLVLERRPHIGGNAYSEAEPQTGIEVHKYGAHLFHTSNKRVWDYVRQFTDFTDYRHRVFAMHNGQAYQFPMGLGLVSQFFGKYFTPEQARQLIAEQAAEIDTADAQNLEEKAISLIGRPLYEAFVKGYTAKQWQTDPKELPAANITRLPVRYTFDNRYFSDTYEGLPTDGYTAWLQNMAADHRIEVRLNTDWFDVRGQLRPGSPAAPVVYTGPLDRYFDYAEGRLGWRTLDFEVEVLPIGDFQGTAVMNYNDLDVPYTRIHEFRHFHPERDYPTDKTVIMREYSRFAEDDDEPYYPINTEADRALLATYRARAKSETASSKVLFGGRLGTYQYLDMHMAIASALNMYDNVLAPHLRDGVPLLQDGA
FadD28 binding = inhibitors of Mycobacterium tuberculosis FadD28 bisubstrate binding | FadD28 bisubstrate probe binding, fluorescence polarization | inhibition, % at 12.5 µM | 360,000 tested, 0.22% active | AID 588549; in the data active = inhibition above about 8.5%, passing the limit was not always enough
PrPC TRFRET = reduces human prion protein on the cell surface; cell surface PrPC, TR-FRET read-out; inhibition, % at 13.8 µM; 370,000 tested, 0.43% active; in the data active = inhibition above about 24%; also: 0% = median of the test wells and 100% = reference compound wells
* hit, by the source's call. Only some compounds are listed: those with a hit (about 1.2% of all), similar ones and a draw of the others.

`Cc1ccc2c(c1)C(c1ccncc1)=NNC(c1ccccc1)=N2` gave PriA SSB inh -15, Rv3671c inh 0, PrP UTR inh -30, Mtb UGM inh 0, FadD28 binding -5 and PrPC TRFRET -2.
`COc1cccc(C(=O)NCC(c2ccsc2)N(C)C)c1OC` (centres undefined) gave PriA SSB inh 1.
`CCN(CC)CCN(C(=O)c1ccc(C(=O)c2ccccc2)cc1)c1nc2c(OC)ccc(OC)c2s1` gave PriA SSB inh 49*.
CCc1cccc2c(C(=O)COC(=O)c3ccccc3)c[nH]c12 was read as PriA SSB inh -5, Rv3671c inh -7, PrP UTR inh -116, Mtb UGM inh 0, FadD28 binding 18* and PrPC TRFRET -8.
For O=C(Nc1cccc([N+](=O)[O-])c1)NC1CCCCCCC1 the results were PriA SSB inh -5, PrP UTR inh -42, Mtb UGM inh 1, FadD28 binding 18* and PrPC TRFRET -6.
Screening O=C(O)c1ccccc1-c1ccc(C=c2sc3nc4cc(Br)cnc4n3c2=O)o1 returned PriA SSB inh 0, FadD28 binding 13* and PrPC TRFRET 6.
Screening CN1CCN(S(=O)(=O)c2ccc(N3CCN(c4ccc(O)cc4)CC3)c([N+](=O)[O-])c2)CC1 returned PriA SSB inh 17, Rv3671c inh -7, PrP UTR inh -6, Mtb UGM inh 1, FadD28 binding -2 and PrPC TRFRET -36.
Screening NCCc1nc(-c2ccccn2)n[nH]1 returned PriA SSB inh 93*.
CC(C)c1ccc(NC(=O)C(=O)NCC2CCN(Cc3cccs3)CC2)cc1 was read as PriA SSB inh -14.
`Cc1ccccc1OCCn1c([C@H](C)O)nc2ccccc21` gave PriA SSB inh -2.
Screening NS(=O)(=O)c1ccc(NN=C2CCCCC2C2CCCCC2)c([N+](=O)[O-])c1 (centres undefined) returned PriA SSB inh 40*.
For Cc1ccccc1-n1c(O)c(C=C2C(c3ccccc3)=Nc3ccccc32)c(=O)[nH]c1=O the results were PriA SSB inh -18.
`COc1ccc(/C=C/C(=O)Nc2nnc(-c3cccc(S(C)(=O)=O)c3)o2)cc1OC` gave PriA SSB inh -14.
COc1ccc(N=c2cc(-c3ccc(OC)cc3)oc3ccccc23)cc1 was read as PriA SSB inh 53*, Rv3671c inh 0, PrP UTR inh -19, FadD28 binding -1 and PrPC TRFRET -3.
COc1ccc(NC(=O)Nc2ccc3c(c2)C(=O)N([C@H](C)CO)C[C@H](C)[C@@H](CN(C)S(=O)(=O)c2ccc(OC)cc2)O3)cc1 was read as PriA SSB inh 7, Rv3671c inh 3, PrP UTR inh -17, Mtb UGM inh 1, FadD28 binding 9.4* and PrPC TRFRET -7.
Screening COC(=O)C1=C(C)N(Cc2ccccc2)C(=NCCc2c[nH]c3ccccc23)N[C@H]1c1ccccc1 returned PriA SSB inh 47*, Rv3671c inh 0, PrP UTR inh 1, Mtb UGM inh 0 and FadD28 binding -7.
For C=CCOc1c(OC)cc(/C=N/Nc2cccc(C(=O)O)c2)c(Br)c1Br the results were PriA SSB inh inactive, Rv3671c inh 16, PrP UTR inh -48, Mtb UGM inh 2, FadD28 binding 16* and PrPC TRFRET 1.
For C/C(=N\Nc1ccc(Cl)c(C(=O)O)c1)c1ccc[nH]1 the results were Rv3671c inh -2, PrP UTR inh 14, Mtb UGM inh -1, FadD28 binding 28* and PrPC TRFRET -4.
COc1ccccc1NS(=O)(=O)c1ccc(NN=C2CCCCC2)c([N+](=O)[O-])c1 was read as PriA SSB inh 62*, Rv3671c inh -3, PrP UTR inh -5, Mtb UGM inh 2, FadD28 binding -4 and PrPC TRFRET -5.
`CC(=O)Nc1cccc(NC(=O)CSc2ncc(-c3ccc(Cl)cc3)n2Cc2ccco2)c1` gave PriA SSB inh -23, Rv3671c inh -23, PrP UTR inh -17, Mtb UGM inh 2, FadD28 binding -1 and PrPC TRFRET 7.
Cc1ccc(C(=O)Nc2nnc(-c3ccco3)o2)cc1 was read as PriA SSB inh 1, Rv3671c inh 11, PrP UTR inh 0, Mtb UGM inh -1, FadD28 binding -1 and PrPC TRFRET -6.
For O=c1oc2c(O)c(O)cc3c(=O)oc4c(O)c(O)cc1c4c23 the results were PriA SSB inh -3, Rv3671c inh 1, PrP UTR inh -12, Mtb UGM inh 0 and FadD28 binding 14*.
Screening N#Cc1nc(-c2ccccc2Cl)oc1N1CCCCC1 returned PriA SSB inh 48*, Rv3671c inh 4, PrP UTR inh -25, Mtb UGM inh -2, FadD28 binding -2 and PrPC TRFRET 10.
Screening CSc1nnnn1CCn1nnnc1SC returned PriA SSB inh -10, Rv3671c inh -10, PrP UTR inh -1, Mtb UGM inh 3, FadD28 binding 0 and PrPC TRFRET 36*.
COc1cccc2cc(C(=O)NCCn3ccnc3-c3cccnc3)oc12 was read as PriA SSB inh -19.
For CS(=O)(=O)N(CC(=O)N1CCN(Cc2ccccc2)CC1)c1ccccc1Br the results were PriA SSB inh -8, Rv3671c inh -2, PrP UTR inh -37, Mtb UGM inh 1, FadD28 binding -4 and PrPC TRFRET 1.
CCOC(=O)c1c(NC(=O)C2CC2)sc2c1CC(C)(C)NC2(C)C was read as PriA SSB inh -2.
Screening O=C(COc1ccc(F)cc1)Nc1nnc(-c2ccc(Br)o2)o1 returned PriA SSB inh -21.
For CCOC(=O)c1ccc(NC(=O)c2nc(S(=O)(=O)Cc3ccccc3)ncc2Cl)cc1 the results were PriA SSB inh -4, Rv3671c inh -34, PrP UTR inh -5, Mtb UGM inh 1, FadD28 binding -4 and PrPC TRFRET 1.
Screening N#CC1=C2N=C(N)c3c(sc4c3CCCCC4)N2C2=C(C(=O)CCC2)C1c1ccccc1 (centres undefined) returned PriA SSB inh 44*, Rv3671c inh 2, PrP UTR inh -1, Mtb UGM inh -2, FadD28 binding -3 and PrPC TRFRET 3.
N#C/C(=C\c1ccc(O)c(O)c1)C(=O)NCCc1ccccc1 was read as PriA SSB inh 1, Rv3671c inh 2, PrP UTR inh -26, Mtb UGM inh -2, FadD28 binding 11* and PrPC TRFRET 5.
`CO[C@@H](CNS(=O)(=O)c1cnn(C)c1)c1ccc(C)s1` gave PriA SSB inh -11.
Screening CNC(=S)NNC(=O)c1ccccn1 returned PriA SSB inh 152*.
COc1ccc2c(c1)-c1nc(N)sc1CC2 was read as PriA SSB inh 13, Rv3671c inh 1, PrP UTR inh 12, Mtb UGM inh -3, FadD28 binding 0 and PrPC TRFRET 1.
